Sampled rows, rich in hits. Any-hit rate of the full collection: about 2.7%.
INS-1E GSIS act = primary screen for activators of insulin secretion dependent on glucose, INS-1E cells, GLuc reporter luminescence; activation, % at 16.6 µM; INS-1E GLuc reporter insulin secretion, 2-3 h; actives 0.61% (n = 370,000);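 active = lowest replicate activation of at least 40%, so every replicate reaches that level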
Wnt bcat act = activators of Wnt/beta-catenin signaling | Wnt/beta-catenin reporter cell assay, activator, plate reader | activation, % at 9.35 µM | actives 1.2% (n = 300,000); in the data active = activation above about 30%, passing the limit was not always enough; inconclusive = no clear call, values can overlap the other calls
F508del corr = correctors of CFTR F508del function in bronchial epithelial cells. CFBE cells, YFP halide quenching; stimulated with forskolin plus potentiator P3; % fluorescence drop versus neutral controls. activity (quench increase), % at 7.58 µM. actives 0.36% (n = 350,000). AID 720511;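 active = mean added fluorescence quench of at least 8% versus neutral control, with both replicates also reaching 8%; inconclusive = only one of the mean or replicate conditions met; inactive = mean below 8% and not both replicates reaching 8%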;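 also: cells transiently co-express mutant CFTR-F508del with the halide-sensitive YFP; corrector assay measuring rescue of mutant channel to the surface after 24 h compound exposure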
MITF act = activators of MITF-driven TRPM1 promoter activity in SK-MEL-5 cells; SK-MEL-5 TRPM1-promoter luciferase, 24 h; % of positive control, neutral wells = 0; activation, % at 12.5 µM; actives 0.75% (n = 300,000);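 active = mean activation of at least 80% with every replicate also reaching 80%; inconclusive = mean reaches 80% but some replicate falls short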
Env fusion inh = blocks HIV Env-driven cell-cell fusion; inhibition, % at 12.3 µM; actives 1.1% (n = 360,000); HeLa-JRFL Env/CEM21 cell fusion, luciferase;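 active = mean replicate inhibition score of at least 50 and every replicate individually at or above 50; inconclusive = only one of the two criteria met; inactive = mean below 50 and not all replicates reaching 50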
Hits are given with their value; n = inactive; u = inconclusive; x = no result shown; ! = not active in a repeat; [ ] = remark or other dose.

SMILES | INS-1E GSIS act | Wnt bcat act | F508del corr | MITF act | Env fusion inh
Cc1ccc(C)c(NC(=O)c2cc(-c3cc(C)c(C)cc3O)n[nH]2)c1 | n | n | n | 99.9 | n
Nc1ccc(S(=O)(=O)Nc2cnc3ccccc3n2)cc1 | n | n | 11.5! | n | n
CC(=C/C(=O)O)/C=C/c1ccco1 | n | n | n | n | n
C[C@@H]1CN([C@H](C)CO)C(=O)c2cc(NS(=O)(=O)c3ccc(Cl)cc3)ccc2O[C@@H](C)CCCCO[C@@H]1CN(C)Cc1ccccc1 | n | x | n | x | 65[16.7 µM]
Cc1ccc(S(=O)(=O)N(C)C[C@H]2Oc3ccc(NS(=O)(=O)c4ccc(F)cc4)cc3CC(=O)N([C@H](C)CO)C[C@H]2C)cc1 | n | x | n | x | n
COc1ccc(-c2cn(CC[C@H]3CC[C@H](NS(=O)(=O)c4ccccc4C)[C@H](CO)O3)nn2)cc1 | n | x | n | x | 72.8[16.7 µM]
CCOC(=O)c1c(C)[nH]c(C(=O)OCc2ccccc2)c1C | n | 43 | n | 92 | n
Cc1cc(CNC(=O)c2cc(-c3ccccc3)nc3ccccc23)nn1C | n | n | n | n | n
COc1cc(Cl)ccc1OCc1cc(C(=O)N2CCN(C)CC2)no1 | n | n | n | n | n
O=[N+]([O-])c1nn(-c2ccc(Cl)cc2)n(O)c1=NCc1ccccc1 | n | 40 | n | n | n
Cc1cccc(N=C2NC(=O)/C(=C/c3cccnc3)S2)c1 | 45.1 | n | n | x | n
C[C@H](CO)N1C[C@H](C)[C@@H](CN(C)C(=O)Nc2ccc(F)cc2)Oc2c(NS(C)(=O)=O)cccc2C1=O | n | x | n | x | x
O=C(O)COCC(=O)N1CCN(c2cc(C(F)(F)F)nc3ccccc23)CC1 | n | n | n | n | n
CCc1nc(-c2ccc(-c3ccc(OC)cc3)nc2OC)no1 | x | 56 | x | n | n
COc1cccc(-c2ccc(-c3noc(-c4ccccc4F)n3)c(OC)n2)c1 | x | x | x | x | n
C[C@@H]1CN([C@H](C)CO)C(=O)c2cc(NC(=O)Cc3ccccc3)ccc2O[C@@H](C)CCCCO[C@@H]1CN(C)CC1CCCCC1 | n | x | n | x | n
CSc1ccccc1NC(=O)COC(=O)CCC(=O)c1ccc(F)cc1 | n | n | 8.1 | n | n
c1csc(-c2nc(-c3ccc(-c4ccon4)s3)no2)c1 | n | 42 | n | n | n
O=C(C[C@@H]1C[C@@H]2c3cc(NC(=O)c4cccnc4)ccc3O[C@@H]2[C@H](CO)O1)NCCN1CCCCC1 | n | x | n | x | n
O=C(C[C@H]1C[C@H]2c3cc(NC(=O)C4CCC4)ccc3O[C@H]2[C@@H](CO)O1)NCc1ccccc1 | n | x | n | x | n
C[C@H](O)[C@@H]1CN2CCc3ccc(-c4ccc5c(c4)OCO5)cc3[C@@H]2C[C@@H]1N(C)C(=O)c1cccc(Cl)c1 | 188 | n | n | x | n
CO[C@H]1CN(C)C(=O)c2cc(NC(=O)Nc3cccc(Cl)c3)ccc2OC[C@H](C)N(C)C[C@@H]1C | n | x | n | x | x
O=C(NCc1ccccc1)c1ccccc1 | n | n | n | n | x
COc1ccc(-c2ccc(-c3nnn(CC(C)=O)n3)cc2)cc1 | x | x | x | n | n
C[C@@H]1CN([C@@H](C)CO)C(=O)c2cc(-c3ccc(C#N)cc3)cnc2O[C@@H]1CN(C)C(=O)c1ccccc1 | n | x | n | x | n
SMILES | INS-1E GSIS act | Wnt bcat act | F508del corr | MITF act | Env fusion inh
Oc1nc(Nc2ccccc2)sc1/C=C1\C=Nc2ccccc21 | n | n | n | 88 | n
S=C(NN=Cc1ccccn1)N(Cc1ccccn1)Cc1ccccn1 | n | n | n | n | n
Cc1c(C(=O)Nc2nccs2)oc2ccc(F)cc12 | n | 38 | n | n | x
CCOc1ccc(NC(=O)COC(=O)Cn2cnnn2)cc1OCC | 44 | n | n | n | x
CCCCCc1cc(=O)oc2c(C(CCN3CCCC(C)C3)c3cc(OC)c(OC)c(OC)c3)c(OC)cc(OC)c12 (stereo unspecified) | x | x | x | n | x
Cc1ccc(CN=c2c([N+](=O)[O-])nn(-c3ccc4c(c3)OCCO4)n2O)cc1 | n | x | x | n | x
CC1(C)Cc2ccccc2C(/C(=N\Nc2cccc(Cl)c2)C(N)=O)=N1 | n | x | x | n | 82
CCNC(=O)[C@H]1[C@H](CO)[C@H]2Cn3c(ccc(-c4cccc(F)c4)c3=O)[C@H]2N1Cc1nccs1 | n | x | n | x | x
O=[N+]([O-])c1ccc(C=CC=Cc2ccccc2)cc1 | n | n | n | x | n
O=C(Nc1ccncc1)Nc1cccc(C(F)(F)F)c1 | n | n | n | n | n
[O-]/[N+](=C\C=C\c1ccccc1)c1ccccc1 | n | n | n | 94 | n
CCC(=O)N1CCN(c2nc3ccccc3s2)CC1 | n | x | x | n | x
CN(C)C(=O)[C@@H]1[C@@H](CO)[C@@H]2Cn3c(ccc(C4=CCCC4)c3=O)[C@H]1N2Cc1cccnc1 | n | x | n | x | x
CN(C[C@H](Cc1ccccc1)N(C[C@H](Cc1ccccc1)N(CCc1cc(C(F)(F)F)cc(C(F)(F)F)c1)N=O)N=O)N=O | n | n | n | n | 56
